In PubChem BioAssay (NCI):
The panel holds about 83,000 compounds, 20% with a hit somewhere; the sample as a whole holds those more often.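 Growth was measured after 48 h exposure to one concentration of compound in 96-well plates. Values under 10 count as active.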 A number with no mark means an inactive call. Active and inactive are the calls of the source.

tested on: PC-3 prostate; assay: NCI-60 one-dose screen, 48 h (100 = growth as untreated, 0 = no growth, -100 = all killed); details: 10 µM unless noted
Procedure: Growth inhibition of the PC-3 human tumor cell line is measured as a screen for anti-cancer activity. Cells are grown in 96 well plates and exposed to the test compound for 48 hours. Compounds are tested at a single concentration, which is 10^-5 M for most compounds. The reported endpoint is percent growth (GI% or GIPRCNT), where numbers from 0 - 100% represent growth inhibition, and numbers from -100% - 0 represent cell death. For example, a value of 40 represents 60% growth inhibition. A value of 0 means no net growth occurred over the course of the experiment. A value of -40 indicates 40% of cells at the beginning of the experiment died by the end of the experiment. A value of -100 means all cells are dead at the end of the experiment.
NCI-60 Human Tumor Cell Lines Screen was performed using the standard one-dose NCI protocol, which is described in more detail at https://dtp.cancer.gov/discovery_development/nci-60/default.htm.
Compounds with GIPRCNT values below 10 were considered active. Activity score was based on GIPRCNT using the following formula: […]
Score is 0 for GIPRCNT values of 100 or above, 50 for GIPRCNT values of 0, and 100 for GIPRCNT values of -100.

SMILES | growth
Cn1cc(-c2cc3nc(-c4cn(C)c5ncc(Br)cc45)cc(N)n3n2)c2ccccc21 | -15.5% (active)
COc1ccc(NC(=O)[C@@H](N)Cc2ccccc2)cc1C(=O)Nc1cccc(C2CC(=O)c3c(cc(OC)c(OC)c3OC)O2)c1 (stereo not given in full) | 38.8%
C=C1CC[C@@H]2[C@]3(C)COC(c4cn[nH]c4-c4ccc(C)cc4)O[C@@H]3CC[C@@]2(C)[C@@H]1C/C=C1/C(=O)OCC1O (stereo not given in full) | 37.6%
COc1cc(-c2nc3cc(Cl)c(Cl)cc3[nH]2)ccc1OCc1nnc(-c2cccs2)o1 | 50%
S=c1c2ccccc2nc2n1CCc1c-2[nH]c2ccccc12 | 60.8%
Cc1cccc(NC(=O)[C@]23CCC(C)(C)CC2C2=CCC4[C@@]5(C)C[C@@H](O)[C@H](O)[C@@](C)(CO)C5CC[C@@]4(C)[C@]2(C)CC3)c1 (stereo not given in full) | 13.3%
O=C(COc1ccc(NC(=O)Nc2ccc(Cl)c(Cl)c2)cc1)N=Nc1c(O)[nH]c2ccc([N+](=O)[O-])cc12 | 71.6%
O=C(c1ccccc1)c1ccc2nc(-c3cccc(Cl)c3)[nH]c2c1 | 99.6%
CCOC(=O)C1=C(N)N(c2ccccc2)C2=C(C(=O)CC(C)(C)C2)C1c1ccccc1Cl (stereo not given) | 29.6%
COc1ccc(-c2ccnc(SCc3cc4ccccc4[nH]c3=O)n2)cc1 | 69.6%
Cc1cc(C)cc(NC(=O)Cn2cc(COn3nnc4ccccc43)nn2)c1 | 97.9%
NS(=O)(=O)c1ccc(NNC(=O)CCC(=O)c2ccccc2)cc1 | 97.6%
COc1cc2oc(-c3cccc(C(=O)Nc4ccc(Cl)cc4)c3)cc(=O)c2c(OCCNC(=O)[C@H](CO)NC(=O)OC(C)(C)C)c1OC | 12.9%
COc1ccc(-c2nc3cc(C)ccc3n2CC(=O)N=Nc2c(O)[nH]c3ccc(Cl)cc23)cc1 | 9.75% (active)
CN1CCN(c2ccc(C(=O)/C=C/c3ccc(Br)cc3)cc2)CC1 | 34.4%
CCOC(=O)c1ccc(Nc2nc(NN)nc(-c3ccc(OC)cc3)c2C#N)cc1 | 85.2%
COc1ccc(-c2ccc(SCC(=O)Nc3ccc(S(N)(=O)=O)cc3Br)nn2)cc1 | 73.5%
C=C1CCC2C3(C)COC(c4ccco4)OC3CCC2(C)C1CC(Sc1ccccc1)C1=CCOC1=O (stereo not given) | 50.2%
Cc1ccc(S(=O)(=O)c2nc(S(=O)(=O)c3ccc(C)cc3)c(Cl)s2)cc1 | 18%
CN1CCN(c2ccc(C(=O)/C=C/c3cc(C(F)(F)F)cc(C(F)(F)F)c3)cc2)CC1 | -26.4% (active)

SMILES | growth
CCN(CC)c1ccnc(CNCCSC(c2ccccc2)(c2ccccc2)c2ccc(C)cc2)c1 | -76.6% (active)
CN(C)c1nc(NCCNS(=O)(=O)c2ccc(C(=O)/C=C/c3ccc(C(F)(F)F)cc3)cc2)nc(Nc2ccc(F)cc2)n1 | -33.5% (active)
O=C(O)Cn1c(O)c(/C=C2/C=c3cc4c(cc3=NC2=O)OCCO4)sc1=S | 106%
COc1ccc(N2N=C(c3ccc4c(c3)OCO4)CC2c2cccc(NC(=O)CCCNS(=O)(=O)c3ccc(F)cc3)c2)cc1 (stereo not given) | 42.5%
S=C(Nc1ccccc1)Nc1ccc(OCc2nc3ccccc3[nH]2)cc1 | 42%
O=C(Nc1ccccc1)N1CCN(c2cc(-c3cn(-c4ccccc4)nc3-c3cccc(O)c3)ccn2)CC1 | 43%
O=C1N/C(=N\c2nccs2)S/C1=C\C=C/c1ccccc1 | 46.6%
COc1ccc(CCC2c3c(cc4c(c3OC)OCO4)CCN2C)cc1 (stereo not given) | 3.75% (active)
COc1ccc2c(c1)c(-c1cc3nc(-c4cn(C)c5ncc(Br)cc45)cc(N)n3n1)cn2C | -19.5% (active)
COc1ccc(-c2nc(SC(C)C)nc(NCCc3c[nH]c4ccccc34)c2C#N)cc1 | 11.7%
COc1ccc(/C=N/NC(=O)Cn2nc(Cc3ccc(OC)cc3)c3onc(C)c3c2=O)cc1 | 23.2%
Cc1ccc(Cc2cnc(NC(=O)c3ccc(/C=C4\SC(=S)N(C)C4=O)cc3)s2)cc1 | 37.3%
CCN(CC)CCOc1ccc(Nc2ncc3cc(-c4ccc(O)c(C#N)c4)c(=O)n(C)c3n2)cc1 | 69.5%
COc1cc2c(c(OC)c1OC)C(=O)CC(c1cccc(NC(=O)c3cc(NC(=O)[C@H](CO)NC(=O)OC(C)(C)C)ccc3Cl)c1)O2 (stereo not given in full) | 28.1%
N#Cc1c(-c2cccc(O)c2O)cc(-c2ccc3ccccc3c2)[nH]c1=O | 67.5%
CN(C)c1nc(NCCNS(=O)(=O)c2ccc(C(=O)/C=C/c3ccc(Cl)cc3)cc2)nc(Nc2ccc(F)cc2)n1 | -65.9% (active)
CSc1ccc(C(=O)Nc2ccc3nn(/C(C#N)=C/c4ccccn4)nc3c2)cc1 | -28% (active)
COc1cc2c(c(OC)c1OC)C(=O)CC(c1cccc(NC(=O)c3cc([N+](=O)[O-])ccc3Cl)c1)O2 (stereo not given) | 42.7%
CC(=O)OC[C@@]1(C)C2CC[C@]3(C)C(CC=C4C5CC(C)(C)CC[C@]5(C(=O)Nc5ccc(F)cc5)CC[C@]43C)[C@@]2(C)C[C@@H](OC(C)=O)[C@@H]1OC(C)=O (stereo not given in full) | 34.5%
COc1cc(CNC(=O)/C=C/c2ccc3c(c2)OCO3)ccc1OCc1cn(-c2ccc([N+](=O)[O-])cc2)nn1 | 103%
